For 20 molecules, growth inhibition results are on record in PubChem BioAssay (NCI).

About 79,000 compounds went through this panel and 15% of them were active in at least one assay; those are over-represented in the sample as a whole. A number with no mark means an inactive call. Calls of active or inactive are those of the source. Rule as the data show it: active = growth inhibition above about 70%; inactive = the rest.

The nature of assay [1]: NCI Yeast Anticancer Drug Screen. Data for the rad50 strain (AID 155).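 Also: 0% = growth of vehicle-only cultures of the same strain.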 The note with it: S. cerevisiae rad50 strain growth inhibition; at 50.0 µM; hits give high values. The method in brief:
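Compounds were tested on a yeast strain with an engineered DNA damage repair alteration; the reported value is growth inhibition normalised to vehicle treatment.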

A short description of assay [2]: NCI Yeast Anticancer Drug Screen. Data for the mec2-1 strain (AID 157). The note with it: S. cerevisiae mec2-1 strain, at 50.0 µM, hits give high values. A digest of the protocol:
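Readout is yeast growth inhibition, normalised to vehicle-treated controls, in the mec2-1 strain exposed to compound.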

A short description of assay [3]: NCI Yeast Anticancer Drug Screen. Data for the sgs1 mgt1 strain (AID 161).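 Also: 0% = growth of cultures given vehicle only.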 The note with it: S. cerevisiae sgs1 mgt1 strain, at 50.0 µM, hits give high values. A digest of the protocol: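 This yeast growth screen uses a strain with defined DNA-repair lesions; compound-treated growth is compared with vehicle-treated growth.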
A short description of assay [4]: NCI Yeast Anticancer Drug Screen. Data for the cln2 rad14 strain (AID 165).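 Also: 0% = growth equal to vehicle treated cultures.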 The note with it: S. cerevisiae cln2 rad14 strain, at 50.0 µM, hits give high values. The method in brief: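 Relative to vehicle controls, growth inhibition of compound-treated cln2 rad14 yeast was recorded.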
A short description of assay [5]: NCI Yeast Anticancer Drug Screen. Data for the bub3 strain (AID 167). The following applies: S. cerevisiae bub3 mutant strain, at 50.0 µM, hits give high values. The method in brief:
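Growth of a checkpoint-deficient yeast mutant is measured after compound exposure. Values represent inhibition relative to vehicle.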

Assay [6] can be described thus: NCI Yeast Anticancer Drug Screen. Data for the mlh1 rad18 strain (AID 175). The note with it: S. cerevisiae mlh1 rad18 strain growth inhibition; at 50.0 µM; hits give high values. The method in brief:
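Test agents were incubated with a yeast strain of defined genotype (DNA damage repair defect). Inhibition of growth was derived by comparison with vehicle-exposed cultures.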

For `CCC1CCC(CC)C1OC(C)=O` (stereo not given), the growth inhibition in assay [1] was -31.1%; in assay [2] it was -27.7%; in assay [3], -12.3%; in assay [4] it was -26.4%; in assay [5], -28.7%; in assay [6] it was -21.6%.

With `CC(=O)CC(=O)CCCCCCCCCCCC(=O)CC(C)=O`, the growth inhibition in assay [1] is -5.15%; in assay [2] it was -15.4%; in assay [3] it was -5.45%; in assay [4], -0.1%; in assay [5], 13.5%; in assay [6], 10.4%.

Consider `CC(=O)N/C(=C\c1ccc(Cc2nc3c([nH]2)C(=O)c2ccccc2C3=O)cc1)c1nc2c([nH]1)C(=O)c1ccccc1C2=O`, for which the growth inhibition was -7.5% in assay [1]; 12.4% in assay [2]; 11.1% in assay [3]; 23.7% in assay [4]; 15.2% in assay [5]; 33.1% in assay [6].

On to `CC(=O)N1C(Nc2ccccn2)CCN1c1ccccc1` (stereo not given), for which the growth inhibition in assay [1] was -30.9%; in assay [2], -45.3%; in assay [3], -21.4%; in assay [4], 16.6%; in assay [5], 7.9%; in assay [6], -23.2%.

As for `CCOC(=O)CCC(C(=O)c1cccnc1)c1ccccn1` (stereo not given), the growth inhibition was -4% in assay [1]; -3.6% in assay [2]; 6.7% in assay [3]; -52.9% in assay [4]; -4.6% in assay [5]; -7.05% in assay [6].

In the case of `O=C(O)COc1cc(Br)cc(Br)c1`, the growth inhibition in assay [1] is 1.4%; in assay [2], -14.2%; in assay [3] it was -7.55%; in assay [4], 16%; in assay [5], -3.9%; in assay [6], -1.7%.

For the molecule `CC(=O)[C@H]1CC[C@H]2[C@@H]3CC=C4N(CCO)C(=O)CC[C@]4(C)[C@H]3CC[C@]12C`, the growth inhibition in assay [1] is -18.9%; in assay [2], -1.4%; in assay [3], 14.8%; in assay [4] it was -28.1%; in assay [5], 25.9%; in assay [6], 13.3%.

With `Cc1ccc(C(=O)/C=C\C=C\c2ccccc2)cc1`, the growth inhibition in assay [1] is 16.6%; in assay [2], 27.7%; in assay [3], 41.6%; in assay [4], -3.7%; in assay [5], 50.6%; in assay [6], 19.8%.

`c1ccc2cc(B(c3cccc4ccccc34)c3cccc4ccccc34)ccc2c1`: the growth inhibition was 14% in assay [1]; -8.75% in assay [2]; -8.4% in assay [3]; -25.6% in assay [4]; -2.25% in assay [5]; -23.9% in assay [6].

Turning to `CCOC(=O)/C(C#N)=C\C1(C)CCC(C)=CO1` (stereo not given), the growth inhibition is -1.8% in assay [1]; -8.65% in assay [2]; -7.9% in assay [3]; -31.6% in assay [4]; -4.85% in assay [5]; -3.25% in assay [6].

Consider `COc1ccc(C(O)S(=O)(=O)O)cc1` (stereo not given), for which the growth inhibition was -1.1% in assay [1]; -13.9% in assay [2]; -9.9% in assay [3]; -6.75% in assay [4]; -22.1% in assay [5]; 1.2% in assay [6].

On to `OCC(O)c1ccccn1` (stereo not given), for which the growth inhibition in assay [1] was 5.5%; in assay [2], -18.8%; in assay [3], 6.65%; in assay [4], -1.45%; in assay [5], 2.55%; in assay [6] it was 6.2%.

Turning to `COc1ccc2cc1Oc1ccc(cc1)CC1c3cc(c(OC)cc3CCN1C)Oc1c3c(cc4c1C(C2)N(C)CC4)OCO3` (stereo not given), the growth inhibition was 1.6% in assay [1]; -14.3% in assay [2]; -15.7% in assay [3]; 4.65% in assay [4]; 1.1% in assay [5]; 3.45% in assay [6].

For the molecule `O=C(COc1ccc(Cl)c(Cl)c1)NCc1cccc(NC(=O)CBr)c1`, the growth inhibition in assay [1] is 99.2% (active); in assay [2], 99.5% (active); in assay [3], 45.2%; in assay [4], 99.5% (active); in assay [5], 99.2% (active); in assay [6], 99.2% (active).

On to `COC[C@@H](N=CN1CCc2cc(OC)c(OC)cc2C1)C(C)(C)C`, for which the growth inhibition was -31.2% in assay [1]; -18.2% in assay [2]; -14.6% in assay [3]; 13% in assay [4]; -11.3% in assay [5]; -17% in assay [6].

Consider `CC(C)C1c2ccccc2C(=O)C1C(N)=O` (stereo not given), for which the growth inhibition in assay [1] is -16.9%; in assay [2] it was -11.4%; in assay [3] it was -12.8%; in assay [4], -22.6%; in assay [5], -4.55%; in assay [6] it was -10.4%.

With `CC1CCC2(OC1)OC1CC3C4CCC5CC(O)CCC5(C)C4C(=O)C(O)C3(C)C1C2C` (stereo not given), the growth inhibition in assay [1] is 39.5%; in assay [2], 17.9%; in assay [3], 49%; in assay [4], 16.7%; in assay [5] it was 14.5%; in assay [6] it was 41%.

Take `CN1C(=O)C(O)C[C@@H]1c1ccc(F)cc1` (stereo not given in full): the growth inhibition in assay [1] is -5%; in assay [2], 6.8%; in assay [3], 12.7%; in assay [4], 16.6%; in assay [5], -0.25%; in assay [6] it was -30.4%.

Regarding `CSc1nnn(C(C)(C)C)n1`, the growth inhibition in assay [1] is 5.35%; in assay [2] it was 6%; in assay [3], -3.5%; in assay [4], -15.9%; in assay [5], -8.75%; in assay [6] it was 8.8%.

Take `Cc1cccc(C)c1NN`: the growth inhibition in assay [1] is 23.2%; in assay [2], -4.15%; in assay [3], 11.8%; in assay [4], -12.7%; in assay [5], -11.5%; in assay [6] it was 24.2%.
